Measured values from PubChem BioAssay (Tox21).
Inconclusive results are not listed. Calls of active or inactive are those of the source. Calls come from the whole dose curve; as a rule, active = well fitted activation curve with a large enough effect in the signal ratio in the repeat runs (not every such curve was filed as active); inconclusive = weak or mixed curves, or effect the other way; inactive = no such curve, though single readings can be large or run the other way; the % refers to the signal ratio.

molecular target: Glucocorticoid receptor (Homo sapiens) (UniProt P04150); test: qHTS assay to identify small molecule agonists of the glucocorticoid receptor (GR) signaling pathway (AID 720691); details: GR-bla HeLa, beta-lactamase reporter ratio, 18 h; series mostly up to 62.4 µM; activation: at the top concentration
From the text: U.S. Tox21 Program National Center for Advancing Translational Sciences [NCATS] NIH Chemical Genomics Center [NCGC] U.S. Environmental Protection Agency [EPA] National Institutes of Environmental Health Sciences [NIEHS] National Toxicology Program [NTP] U.S. Food and Drug Administration [FDA] Tox21 Assay Overview: The Glucocorticoid receptor (GR) is one of the members of the nuclear receptor family of ligand-dependent transcription factors. GR plays a critical role in carbohydrate, protein and lipid metabolisms and programmed cell death. CellSensor GR-bla HeLa cell line (Invitrogen) contains a beta-lactamase reporter gene under the control of the glucocorticoid response element stably integrated into HeLa cells, a cervical cancer cell line that expresses glucocorticoid receptor. The activation of the reporter gene under culture conditions can be detected by fluorescence intensity. This cell line has been used to screen the Tox21 10K compound library and to identify the compounds that activate the GR signaling.
Tox21 Assay Protocol Summary: The GR-bla HeLa cells were dispensed at 1500 cells/6 ul/well in 1536-well black wall/clear bottom plates using a Multidrop Combi (ThermoFisher Scientific, Waltham, MA) dispenser. After the assay plates were incubated at a 37 C/5% CO2 incubator for 4 hours, 23 nL of compounds dissolved in DMSO, positive controls or DMSO only was transferred to the assay plate by a pintool station (Kalypsys, San Diego, CA). The plates were incubated at 37 C for 18 hours. After 1 uL of LiveBLAzerTM B/G FRET substrate was added using a Flying Reagent Dispenser (Aurora Discovery, San Diego, CA), the plates were incubated at room temperature for 2 hours, and fluorescence intensity was measured by an Envision plate reader (PerkinElmer, Shelton, CT).
% is set by controls: 0 for no effect and ±100 for the full control effect.

Glucocorticoid receptor (Homo sapiens), sequence (P04150 whole entry, looked up): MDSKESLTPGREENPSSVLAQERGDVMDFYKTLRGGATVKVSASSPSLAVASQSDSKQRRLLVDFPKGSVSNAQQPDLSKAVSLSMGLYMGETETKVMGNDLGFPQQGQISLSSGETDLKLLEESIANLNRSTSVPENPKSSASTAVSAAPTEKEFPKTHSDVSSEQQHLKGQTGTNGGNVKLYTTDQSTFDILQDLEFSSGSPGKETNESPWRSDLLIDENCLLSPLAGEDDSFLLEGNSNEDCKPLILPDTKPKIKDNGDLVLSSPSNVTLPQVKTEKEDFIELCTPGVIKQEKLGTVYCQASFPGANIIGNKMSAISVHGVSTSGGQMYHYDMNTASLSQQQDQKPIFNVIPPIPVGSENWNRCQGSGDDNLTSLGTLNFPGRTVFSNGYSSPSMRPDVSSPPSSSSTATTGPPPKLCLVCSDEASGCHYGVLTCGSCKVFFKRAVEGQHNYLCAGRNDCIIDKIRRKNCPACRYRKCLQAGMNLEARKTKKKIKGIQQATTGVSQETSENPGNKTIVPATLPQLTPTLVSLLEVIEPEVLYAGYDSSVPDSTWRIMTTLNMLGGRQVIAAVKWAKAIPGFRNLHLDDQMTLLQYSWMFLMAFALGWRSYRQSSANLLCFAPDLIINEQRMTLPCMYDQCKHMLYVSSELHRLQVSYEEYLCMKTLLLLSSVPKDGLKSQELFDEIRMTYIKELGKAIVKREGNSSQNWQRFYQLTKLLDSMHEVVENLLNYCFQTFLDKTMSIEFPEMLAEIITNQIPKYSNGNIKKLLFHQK

Row | SMILES | activation | Potency
1 | CC(=O)N(O)CCCCCNC(=O)CCC(=O)N(O)CCCCCNC(=O)CCC(=O)N(O)CCCCCN | -2.65% [at 29.2 µM] (inactive) | –
2 | CC/C(=C\C(=N/O)C(N)=O)C(C)[N+](=O)[O-] (stereo not given) | 0.0152% (inactive) | –
3 | O=C1CCCCCO1 | -0.21% [at 79.2 µM] (inactive) | –
4 | CN1CCC(OC(c2ccccc2)c2ccccc2)CC1 | -0.0018% [at 29.2 µM] (inactive) | –
5 | NCc1ccccc1 | 1.63% (inactive) | –
6 | CCOC(=O)C1=NN(c2ccccc2)C(=O)C1 | 2.7% (inactive) | –
7 | Cc1ccc(O)c([C@H](CCN(C(C)C)C(C)C)c2ccccc2)c1 | 2.02% (inactive) | –
8 | COc1ccc([C@@H]2Sc3ccccc3N(CCN(C)C)C(=O)[C@@H]2OC(C)=O)cc1 | -10.4% (inactive) | –
9 | CC1(C)CCC(C)(C)c2cc(NC(=O)c3ccc(C(=O)O)cc3)ccc21 | -3.51% (inactive) | –
10 | COc1ccc(OC)c(OC)c1 | 1.48% (inactive) | –
11 | N#Cc1cc2ccccc2c2ccccc12 | -2.34% [at 79.2 µM] (inactive) | –
12 | CCCCOc1cc(C(=O)OCCN(CC)CC)ccc1N | 0.106% [at 29.2 µM] (inactive) | –
13 | O=C(O)Cn1c(C(=O)Nc2nc(-c3ccccc3Cl)cs2)cc2ccccc21 | -7.45% (inactive) | –
14 | CCCCCOC(=O)c1ccc(O)cc1 | -6.89% [at 79.2 µM] (inactive) | –
15 | Cc1nc2ccccc2n1Cc1ccc(Cl)cc1 | -6.67% (inactive) | –
16 | CC(Cc1cccc(C(F)(F)F)c1)NCCOC(=O)c1ccccc1 (stereo not given) | 4.86% (inactive) | –
17 | Cc1cc(CC(=O)O)c(C)n1-c1ccc(Cl)cc1 | -5.61% (inactive) | –
18 | NC[C@H]1O[C@H](O[C@H]2[C@H](O)[C@@H](O[C@H]3O[C@H](CO)[C@@H](O)[C@H](N)[C@H]3O)[C@H](N)C[C@@H]2N)[C@H](O)[C@@H](O)[C@@H]1O | – | inactive
19 | CCOc1cc(OCC)c(C(=O)CCC(=O)O)cc1OCC | 0.489% (inactive) | –
20 | COC(=O)C(C)=O | -1.11% [at 79.2 µM] (inactive) | –

Row | SMILES | activation | Potency
21 | Nc1nc(CC(=O)O)cs1 | -0.906% [at 79.2 µM] (inactive) | –
22 | O=C(O)Cc1sc(-c2ccccc2)nc1-c1ccc(Cl)cc1 | – | inactive
23 | CCCCCCCCCC=O | -2.45% (inactive) | –
24 | CC[C@@H]1C[C@H](N(Cc2cc(C(F)(F)F)cc(C(F)(F)F)c2)C(C)=O)c2cc(C(F)(F)F)ccc2N1C(=O)OC(C)C | -0.655% (inactive) | –
25 | COc1ccc2[nH]c(S(=O)Cc3ncc(C)c(OC)c3C)nc2n1 (stereo not given) | -2.65% (inactive) | –
26 | CCCCOC(=O)c1ccccc1C(=O)OCC(CC)CCCC (stereo not given) | 0.963% (inactive) | –
27 | CCCCCCCCN(C)C | 1.33% (inactive) | –
28 | O=S(=O)(O)c1ccc(O)c2ncccc12 | 2.19% (inactive) | –
29 | Cc1ccc(C(N)=O)cc1N | -3.34% (inactive) | –
30 | CC(C)(C)c1ccc(S)cc1 | -0.182% (inactive) | –
31 | CC(C)c1ccc2c(C(C)C)cc(C(C)C)c(S(=O)(=O)O)c2c1 | -5.79% [at 79.2 µM] (inactive) | –
32 | CCOC(=S)SSC(=S)OCC | – | inactive
33 | NC(=S)N/N=C/c1cccnc1 | -2.17% (inactive) | –
34 | O=c1c2ccccc2nnn1CCl | -0.943% (inactive) | –
35 | CCCC(C)C | -0.953% [at 79.2 µM] (inactive) | –
36 | O=C(O)C1CCC(C(=O)O)CC1 (stereo not given) | -0.477% (inactive) | –
37 | Cc1cccc(OCCOc2cccc(C)c2)c1 | 4.6% [at 79.2 µM] (inactive) | –
38 | CCCCCC/C=C/C=O | -3.2% (inactive) | –
39 | CCN(CC)CCOC(=O)C1(c2ccccc2)CCCC1 | 0.679% (inactive) | –
40 | O=C(O)[C@@H]1[C@H]2C[C@H]3c4[nH]c5ccccc5c4CCN3C[C@@H]2CC[C@@H]1O | -0.334% [at 29.2 µM] (inactive) | –
